Screens: PubChem BioAssay, National Center for Advancing Translational Sciences (NCATS)
PTAP TSG101 blk: blocks PTAP/TSG101 interaction to inhibit HIV-1 budding | Q99816 | Fluorescence polarization, FITC-PTAP peptide / Tsg101 binding | Potency, µM (titrated, usually from 115 µM), for the others: top-dose activity change, negative = inhibition, actives largely listed as inhibitors | 340,000 tested, under 10 active | AID 493005; active means well fitted inhibition curve with a large enough effect in the main read-out, with a control signal flat, not every such curve was filed as active; inconclusive means small, poorly fitted or top-dose-only effect, or effect the other way, or a change in a side signal; inactive means no such curve, though single readings can be large or run the other way; further: potency means the concentration at half of the fitted maximal effect; % of control where 0% means no effect
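Fluorescence anisotropy tracks displacement of a FITC-tagged PTAP peptide (50 nM) from the Tsg101 binding domain (10 uM), following a 20 min room-temperature incubation at pH 7.5.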
Rango release inh: prevents RanGTP from dissociating the Rango-importin beta complex. O95149+P62826. Biochemical FRET Rango-importin beta, RanGTP-induced dissociation. Potency, µM (top dose mostly 46.1 µM), inactives show at the top dose activity change, negative = inhibition. 340,000 compounds, 0.071% hits. AID 540253; further: potency means the concentration at half of the fitted maximal effect; % of control where 0% means no effect; nearly all actives have a fitted effect of over 45% in size
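FRET read at 45 min, room temperature: inhibitors block the CFP/YFP signal rise when RanGTP (0.6 uM Ran, 2 mM GTP, 0.2 uM RCC1) frees Rango (0.1 uM) from importin beta (0.25 uM). Pre-read after 5 min compound exposure flags interference.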
D3 antag: antagonists of human D3 dopamine receptor | P35462 | D3R cells, DiscoveRx beta-arrestin luminescence, antagonist mode; hits give low values | max response, negative = inhibition, % | 360,000 compounds, 2.5% hits | AID 652054; in the data active means max response below about -50%; inconclusive means no clear call, values can overlap the other calls; further: on the % scale 0 is the no-effect control and ±100 the full control effect
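Cells expressing the human receptor were seeded at 1500 cells/well, incubated overnight at 37 degrees C in 5% CO2, then exposed to library compounds with dopamine controls for 90 minutes at 37 degrees C before luminescent detection.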
DRD3 agonist: agonists of human D3 dopamine receptor. max activation, %. 410,000 compounds, 0.58% hits. D3R DiscoveRx beta-arrestin cells, luminescence, 90 min. P35462; in the data active means max activation above about 30%; further: 0% is about no effect
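Agonist-mode cell screen: cells plated at 1500/well and incubated overnight at 37 °C, then exposed to library compounds for 90 min at 37 °C. Detection reagent was added for 30–60 min at room temperature, and luminescence was read.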
Rango complex inh: Rango-importin beta binding inhibition. Q14974. Rango CFP/YFP FRET sensor + importin beta, 45 min. Potency, µM (doses to about 92.2 µM), inactives show at the top dose inhibition of complex formation. 340,000 compounds, 0.031% hits;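 further: potency means the concentration at half of the fitted maximal effect; 0% = DMSO wells and 100% = buffer wells lacking importin beta; nearly all actives have a fitted effect of over 15% in size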
Target sequence (Q14974 whole entry, looked up): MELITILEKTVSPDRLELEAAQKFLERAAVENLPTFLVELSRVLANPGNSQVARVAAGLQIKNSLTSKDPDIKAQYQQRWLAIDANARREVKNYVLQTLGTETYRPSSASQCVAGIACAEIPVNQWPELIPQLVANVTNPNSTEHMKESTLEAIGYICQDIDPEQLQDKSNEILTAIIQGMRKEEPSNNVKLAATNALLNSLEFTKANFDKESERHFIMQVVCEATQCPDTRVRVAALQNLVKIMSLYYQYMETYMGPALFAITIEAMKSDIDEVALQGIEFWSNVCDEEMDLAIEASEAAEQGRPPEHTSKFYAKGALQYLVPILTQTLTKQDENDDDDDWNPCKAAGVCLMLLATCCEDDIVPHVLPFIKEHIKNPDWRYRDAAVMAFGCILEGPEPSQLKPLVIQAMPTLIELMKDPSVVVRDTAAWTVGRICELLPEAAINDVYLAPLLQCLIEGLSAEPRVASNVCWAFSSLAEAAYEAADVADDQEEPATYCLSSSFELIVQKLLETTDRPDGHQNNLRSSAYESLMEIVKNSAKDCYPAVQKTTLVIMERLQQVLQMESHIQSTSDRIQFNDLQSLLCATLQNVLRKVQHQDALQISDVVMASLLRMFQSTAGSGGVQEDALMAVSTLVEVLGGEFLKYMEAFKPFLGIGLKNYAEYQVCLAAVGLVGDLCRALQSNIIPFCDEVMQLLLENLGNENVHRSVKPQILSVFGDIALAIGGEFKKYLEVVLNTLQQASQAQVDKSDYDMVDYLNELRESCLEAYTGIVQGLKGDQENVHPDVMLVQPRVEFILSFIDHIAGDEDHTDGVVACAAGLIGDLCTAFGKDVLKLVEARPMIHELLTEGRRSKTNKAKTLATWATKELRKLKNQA
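FRET biosensor Rango (snurportin 1 IBB between N-terminal EYFP and C-terminal Cerulean), 50 nM in PBS/1 mM DTT/0.02% Tween-20/0.1% BSA, preincubated 5 min RT with compound; 0.125 microM importin beta added, 45 min RT, CFP/YFP FRET ratio read.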
Mm-Cpn inhibitor: inhibitors of Methanococcus maripaludis chaperonin TRiC (MmCpn). Potency, µM (top dose mostly 76.9 µM), inactives show top-dose activity, negative = inhibition, actives largely listed as inhibitors. 330,000 compounds, 0.031% hits. purified Mm-Cpn ATPase, ADP Transcreener TR-FRET; active means well fitted inhibition curve with a large enough effect; inconclusive means small, poorly fitted or top-dose-only effect; further: potency means the concentration at half of the fitted maximal effect; on the % scale 0 is the no-effect control and ±100 the full control effect; nearly all actives have a fitted effect of over 80% in size
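Quantitative HTS used 25 nM Mm-CPN and 10 uM ATP in magnesium/KCl Tris buffer, pH 7.4, with 1 mM DTT. Hydrolysis ran 30 min at 37°C; ADP was read by HTRF.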
Numbers without * were called inactive; ? = inconclusive; nt = not tested or not shown. Shown are actives, neighbours in structure and some others; about 2.9% of the full set was active somewhere. Unless noted, the call rests on the fitted dose curve.

SMILES | PTAP TSG101 blk | Rango release inh | D3 antag | DRD3 agonist | Rango complex inh | Mm-Cpn inhibitor
OCCC1CN(Cc2ccc(F)cc2Cl)CCN1CCc1ccccc1 (stereo not given) | -5% | 8% | -99* | -18 | 9% | 0%
Cc1cccc(OCC(=O)Nc2ccc(Cl)c(-c3nc4ncccc4o3)c2)c1C | nt | nt | nt | 18 | nt | nt
COc1ccc(CNC(=O)c2ccc3c(c2)N(C)CCS3)cc1 | -10% | -3% | ? | -16 | -1% | -11%
COCc1ccc(CN2CCC(CO)(CC3CCCCO3)CC2)o1 (stereo not given) | 0% | 7% | 3 | -9 | 1% | 0%
C=C(C)Cn1c(SCC(=O)Nc2cccc(C)c2)nc2sc3c(c2c1=O)CCCC3 | nt | nt | nt | 34* | nt | nt
Cc1nc(-c2ccc(Cl)cc2)sc1CCNC(=O)C(=O)Nc1ccc(F)cc1F | nt | nt | nt | 6 | nt | nt
COc1ccccc1CNS(=O)(=O)c1c(C(=O)N2CCC(C)CC2)c(C)n(C)c1C | nt | nt | nt | -10 | nt | nt
Cc1cc(C)c(NC(=O)C2CCN(c3nnc(C)c4c(C)n(-c5ccccc5)nc34)CC2)c(C)c1 | nt | nt | nt | -24 | nt | nt
Cc1cc(C)c(S(=O)(=O)/N=C2\C=C(Nc3ccc(C(=O)O)cc3)C(=O)c3ccccc32)c(C)c1 | ? | 0% | -77* | -34 | ? | -7%
COc1ccc([N+](=O)[O-])cc1/C=N/NC(=O)CNC(=O)c1cccc(F)c1 | 0% | 8% | -117* | -30 | -2% | 1%
O=[N+]([O-])c1cc([N+](=O)[O-])c(Oc2cccc3c2CCCC3)cc1NN1CCCCC1 | -4% | -8% | -17 | -6 | -4% | nt
Cc1cc(OCC(=O)N(Cc2ccc(N(C)C)cc2)Cc2ccco2)cc(C)c1Cl | nt | nt | nt | -14 | nt | nt
COC(=O)Sc1nc(N2CCOCC2)c2c(c1C#N)CC(C)(C)OC2 | -6% | 9% | -57* | -1 | -1% | 0%
C=CCn1c(-c2ccc(Cl)cc2)c[nH]c1=S | -7% | -9% | -109* | -1 | 1% | -18%
C=CCc1cc(Cl)ccc1OCCOCCNC(C)(C)C | 1% | 3% | -1 | 2 | 4% | -2%
COc1ccc2c(c1)c(CC(=O)Nc1ccc(C(C)=O)cc1)c(C)n2C(=O)c1ccc(Cl)cc1 | 6% | -8% | -30 | -10 | 3% | -23%
CCCNC(=O)C(Cc1cccc(Cl)c1)NC(=O)c1ccc(C#N)cc1 (stereo not given) | -3% | -5% | 10 | -2 | -5% | 0%
NC(=O)CC[C@@H]1NC(=O)[C@H](Cc2ccccc2)NC(=O)[C@H](Cc2ccc(O)cc2)NC(=O)CCSSC[C@@H](C(=O)N2CCC[C@H]2C(=O)N[C@@H](CCCN=C(N)N)C(=O)NCC(N)=O)NC(=O)[C@H](CC(N)=O)NC1=O | nt | nt | nt | -7 | nt | nt
COc1ccc(S(=O)(=O)N2CCN(C3CC4CCC3C4)CC2)cc1 (stereo not given) | -1% | -3% | -16 | -19 | 0% | -1%
COc1cc2c(-c3ccc(O)cc3)nc3c(c(C)nn3-c3ccccc3)c2cc1OC | -1% | 13% | 29 | 80* | -3% | 0%
CCS(=O)(=O)c1ccc2oc(SCC(=O)NCCC3=CCCCC3)nc2c1 | 0% | -14% | -51* | 11 | -2% | 0%
CCc1nnc(NC(=O)CSc2ncnc3scc(-c4ccc(C)cc4)c23)s1 | 1% | 9% | 30 | 51* | -1% | -2%
N#Cc1c(-c2ccccc2)nc(-c2ccccc2)[nH]c1=O | -4% | -7% | -58* | 2 | -1% | 1%
O=C1CCCc2c1[nH]c1ccc(CN3CCCCC3)cc21 | -7% | -9% | -54* | -78 | 0% | 1%
CCN(CC)c1ccc(/C=N/N2CCN(Cc3ccc(C)cc3)CC2)c(O)c1 | -6% | 7% | -59* | -67 | 0% | 1%
SMILES | PTAP TSG101 blk | Rango release inh | D3 antag | DRD3 agonist | Rango complex inh | Mm-Cpn inhibitor
O=c1oc2ccccc2c(Nc2ccccc2O)c1[N+](=O)[O-] | -2% | -3% | ? | -8 | -1% | 1%
O=C(NC(=O)N1CCN(c2cccc(Cl)c2)CC1)c1ccc(Cl)cc1 | -6% | -14% | ? | -9 | 0% | 1%
C=CCOc1cccc(C2/C(=C(/O)c3ccccc3)C(=O)C(=O)N2CCN2CCOCC2)c1 (stereo not given) | 0% | 1% | -10 | -4 | -2% | -1%
Cc1cccc2c1-c1sc(C(=O)NCCCN3CCCC(C)C3)cc1CO2 (stereo not given) | -1% | ? | -76* | -10 | -3% | -7%
C#CCNC(=O)C1=C[C@H](c2ccc(C(F)(F)F)cc2)[C@@H](CCCO)[C@H](OCC)O1 | -3% | 9% | 0 | 34* | -2% | nt
Nc1nc2ccc(Cl)cc2cc1C(=O)NCCc1ccc(O)cc1 | nt | nt | 4 | 5 | nt | nt
O=C(Nc1ccc(Br)cc1)C1CCCN(S(=O)(=O)c2ccc(Br)s2)C1 (stereo not given) | nt | nt | nt | -1 | nt | nt
CCCn1c(CCC(=O)Nc2cc(Cl)c(OC)cc2OC)nc2cccnc21 | nt | nt | nt | 5 | nt | nt
Cc1ccccc1C(=O)NCCN1CCC(n2c(=O)[nH]c3ccccc32)CC1 | nt | nt | -109* | -11 | nt | nt
O=C1CCN(Cc2ccccc2)CCN1[C@H](CSc1ccccc1)Cc1ccccc1 | 1% | ? | -14 | -12 | -3% | 2%
Cc1ccc(C2CC(=O)NC(SCc3ccccc3)=C2C#N)o1 (stereo not given) | -1% | -11% | -62* | -3 | 0% | 0%
CC(=O)N1c2ccccc2CC1C(=O)N1CCN(c2cccc(Cl)c2)CC1 (stereo not given) | nt | nt | nt | 1 | nt | nt
CCOC(=O)[C@@H]1[C@H]2COc3cc(OC)ccc3[C@@H]2N2C(=O)N(c3ccc(Cl)cc3)C(=O)[C@]12C | 1% | -7% | -25 | 34* | -4% | nt
CCOC(=O)C(=CNc1ccc(N2CCOCC2)cc1)C(=O)OCC | -4% | -4% | 78 | 5 | 2% | -6%
OC[C@H]1O[C@@H](n2cnc3c2NC=NC[C@H]3O)C[C@@H]1O | nt | nt | nt | 44* | nt | nt
